Measured values as given in ChEMBL document CHEMBL2218924, “A broad activity screen in support of a chemogenomic map for kinase signalling research and drug discovery” (Biochem J, 2013).

Experiments:
[1] = molecular target: G protein-coupled receptor kinase 5 (Homo sapiens) (UniProt P34947); settings: at 1 µM
[2] = molecular target: Tyrosine-protein kinase Fer (Homo sapiens) (UniProt P16591); settings: at 10 µM
[3] = molecular target: Tyrosine-protein kinase Fes/Fps (Homo sapiens) (UniProt P07332); settings: at 1 µM
[4] = molecular target: Tyrosine-protein kinase Fes/Fps (Homo sapiens) (UniProt P07332); settings: at 10 µM
[5] = molecular target: Tyrosine-protein kinase Fgr (Homo sapiens) (UniProt P09769); settings: at 1 µM
[6] = molecular target: Tyrosine-protein kinase Fgr (Homo sapiens) (UniProt P09769); settings: at 10 µM
[7] = molecular target: Vascular endothelial growth factor receptor 1 (Homo sapiens) (UniProt P17948); settings: at 1 µM
[8] = molecular target: Vascular endothelial growth factor receptor 1 (Homo sapiens) (UniProt P17948); settings: at 10 µM
[9] = molecular target: Vascular endothelial growth factor receptor 3 (Homo sapiens) (UniProt P35916); settings: at 1 µM
[10] = molecular target: Vascular endothelial growth factor receptor 3 (Homo sapiens) (UniProt P35916); settings: at 10 µM
[11] = molecular target: Macrophage colony-stimulating factor 1 receptor (Homo sapiens) (UniProt P07333); settings: at 1 µM
[12] = molecular target: Macrophage colony-stimulating factor 1 receptor (Homo sapiens) (UniProt P07333); settings: at 10 µM
[13] = molecular target: Tyrosine-protein kinase Fyn (Homo sapiens) (UniProt P06241); settings: at 10 µM
[14] = molecular target: T1, Mitogen-activated protein kinase kinase kinase kinase 2 (Homo sapiens) (UniProt Q12851); settings: at 1 µM
T1 sequence (whole entry): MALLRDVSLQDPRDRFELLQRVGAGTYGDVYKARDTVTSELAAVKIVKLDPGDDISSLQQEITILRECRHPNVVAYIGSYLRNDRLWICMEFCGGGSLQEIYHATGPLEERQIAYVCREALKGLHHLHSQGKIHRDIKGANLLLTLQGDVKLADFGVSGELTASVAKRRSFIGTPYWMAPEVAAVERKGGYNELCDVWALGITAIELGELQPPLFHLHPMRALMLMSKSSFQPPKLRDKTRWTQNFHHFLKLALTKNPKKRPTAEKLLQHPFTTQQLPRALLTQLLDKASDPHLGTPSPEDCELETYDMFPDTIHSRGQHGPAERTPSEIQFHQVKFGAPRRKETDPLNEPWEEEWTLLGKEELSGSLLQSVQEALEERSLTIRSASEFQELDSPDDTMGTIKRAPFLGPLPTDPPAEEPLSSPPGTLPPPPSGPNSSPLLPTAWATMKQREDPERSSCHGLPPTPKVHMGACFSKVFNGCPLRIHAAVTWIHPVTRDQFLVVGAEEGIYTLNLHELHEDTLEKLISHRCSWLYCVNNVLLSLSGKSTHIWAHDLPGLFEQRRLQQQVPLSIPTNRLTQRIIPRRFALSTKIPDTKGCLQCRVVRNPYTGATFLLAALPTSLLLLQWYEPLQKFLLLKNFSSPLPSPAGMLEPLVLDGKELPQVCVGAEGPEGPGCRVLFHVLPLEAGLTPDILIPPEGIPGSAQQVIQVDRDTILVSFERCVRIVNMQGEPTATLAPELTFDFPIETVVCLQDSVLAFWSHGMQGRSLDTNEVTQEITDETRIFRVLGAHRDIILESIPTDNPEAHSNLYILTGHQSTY

[15] = molecular target: G protein-coupled receptor kinase 5 (Homo sapiens) (UniProt P34947); settings: at 10 µM
[16] = molecular target: G protein-coupled receptor kinase 6 (Homo sapiens) (UniProt P43250); settings: at 1 µM
[17] = molecular target: Receptor-type tyrosine-protein kinase FLT3 (Homo sapiens) (UniProt P36888); settings: at 1 µM
[18] = molecular target: Receptor-type tyrosine-protein kinase FLT3 (Homo sapiens) (UniProt P36888); settings: at 10 µM
[19] = molecular target: Tyrosine-protein kinase Fyn (Homo sapiens) (UniProt P06241); settings: at 1 µM
[20] = molecular target: T1, Mitogen-activated protein kinase kinase kinase kinase 2 (Homo sapiens); settings: at 10 µM

Chain of Vascular endothelial growth factor receptor 1 (Homo sapiens) (P17948 whole entry): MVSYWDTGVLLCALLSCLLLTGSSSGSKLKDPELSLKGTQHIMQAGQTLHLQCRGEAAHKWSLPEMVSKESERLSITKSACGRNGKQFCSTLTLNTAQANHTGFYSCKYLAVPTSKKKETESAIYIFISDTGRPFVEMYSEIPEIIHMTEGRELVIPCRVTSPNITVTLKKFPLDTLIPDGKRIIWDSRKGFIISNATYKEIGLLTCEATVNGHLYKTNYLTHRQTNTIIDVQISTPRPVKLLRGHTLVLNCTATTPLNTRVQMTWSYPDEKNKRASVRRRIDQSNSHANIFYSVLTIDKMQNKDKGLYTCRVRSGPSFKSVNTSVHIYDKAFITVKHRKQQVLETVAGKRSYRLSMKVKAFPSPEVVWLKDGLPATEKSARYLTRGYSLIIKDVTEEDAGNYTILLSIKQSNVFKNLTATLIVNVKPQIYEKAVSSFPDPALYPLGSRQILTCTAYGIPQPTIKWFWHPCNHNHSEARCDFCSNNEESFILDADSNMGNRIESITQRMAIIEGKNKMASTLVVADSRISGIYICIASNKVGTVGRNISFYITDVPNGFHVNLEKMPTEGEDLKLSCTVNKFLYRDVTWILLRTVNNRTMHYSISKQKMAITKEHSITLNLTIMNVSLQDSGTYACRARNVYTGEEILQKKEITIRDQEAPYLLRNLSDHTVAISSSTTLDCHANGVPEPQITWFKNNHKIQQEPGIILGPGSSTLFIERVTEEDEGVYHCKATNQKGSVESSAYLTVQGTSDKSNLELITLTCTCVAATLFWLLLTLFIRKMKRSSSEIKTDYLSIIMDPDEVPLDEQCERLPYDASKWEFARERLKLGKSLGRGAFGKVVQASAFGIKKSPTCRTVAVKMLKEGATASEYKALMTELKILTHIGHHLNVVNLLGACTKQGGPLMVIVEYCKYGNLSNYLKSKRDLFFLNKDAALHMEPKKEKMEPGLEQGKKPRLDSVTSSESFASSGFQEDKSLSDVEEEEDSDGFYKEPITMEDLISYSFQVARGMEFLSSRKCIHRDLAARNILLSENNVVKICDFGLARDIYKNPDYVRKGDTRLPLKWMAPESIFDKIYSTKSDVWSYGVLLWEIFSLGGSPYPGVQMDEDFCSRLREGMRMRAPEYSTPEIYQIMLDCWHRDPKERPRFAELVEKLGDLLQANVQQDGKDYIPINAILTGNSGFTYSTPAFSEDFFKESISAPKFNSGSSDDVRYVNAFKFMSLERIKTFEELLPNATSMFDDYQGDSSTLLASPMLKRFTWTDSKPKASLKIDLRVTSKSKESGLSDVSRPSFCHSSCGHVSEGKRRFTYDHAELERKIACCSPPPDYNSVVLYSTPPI
Chain of G protein-coupled receptor kinase 6 (Homo sapiens) (P43250 whole entry, looked up): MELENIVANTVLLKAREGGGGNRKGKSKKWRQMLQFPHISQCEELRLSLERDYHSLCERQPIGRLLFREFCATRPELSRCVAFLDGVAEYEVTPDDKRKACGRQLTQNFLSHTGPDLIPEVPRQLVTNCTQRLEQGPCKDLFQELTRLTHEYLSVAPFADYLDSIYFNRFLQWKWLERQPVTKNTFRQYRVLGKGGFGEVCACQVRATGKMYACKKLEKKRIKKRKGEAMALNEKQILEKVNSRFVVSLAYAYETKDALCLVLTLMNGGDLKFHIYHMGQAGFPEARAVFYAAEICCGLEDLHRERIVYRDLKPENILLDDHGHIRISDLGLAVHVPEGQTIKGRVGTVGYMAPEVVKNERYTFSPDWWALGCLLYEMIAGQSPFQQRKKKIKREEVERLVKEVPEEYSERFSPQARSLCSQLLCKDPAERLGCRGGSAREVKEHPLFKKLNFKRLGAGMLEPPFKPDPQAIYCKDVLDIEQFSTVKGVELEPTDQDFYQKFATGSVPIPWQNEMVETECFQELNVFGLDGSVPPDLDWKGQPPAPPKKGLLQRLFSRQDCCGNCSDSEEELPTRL
Chain of Vascular endothelial growth factor receptor 3 (Homo sapiens) (P35916 whole entry): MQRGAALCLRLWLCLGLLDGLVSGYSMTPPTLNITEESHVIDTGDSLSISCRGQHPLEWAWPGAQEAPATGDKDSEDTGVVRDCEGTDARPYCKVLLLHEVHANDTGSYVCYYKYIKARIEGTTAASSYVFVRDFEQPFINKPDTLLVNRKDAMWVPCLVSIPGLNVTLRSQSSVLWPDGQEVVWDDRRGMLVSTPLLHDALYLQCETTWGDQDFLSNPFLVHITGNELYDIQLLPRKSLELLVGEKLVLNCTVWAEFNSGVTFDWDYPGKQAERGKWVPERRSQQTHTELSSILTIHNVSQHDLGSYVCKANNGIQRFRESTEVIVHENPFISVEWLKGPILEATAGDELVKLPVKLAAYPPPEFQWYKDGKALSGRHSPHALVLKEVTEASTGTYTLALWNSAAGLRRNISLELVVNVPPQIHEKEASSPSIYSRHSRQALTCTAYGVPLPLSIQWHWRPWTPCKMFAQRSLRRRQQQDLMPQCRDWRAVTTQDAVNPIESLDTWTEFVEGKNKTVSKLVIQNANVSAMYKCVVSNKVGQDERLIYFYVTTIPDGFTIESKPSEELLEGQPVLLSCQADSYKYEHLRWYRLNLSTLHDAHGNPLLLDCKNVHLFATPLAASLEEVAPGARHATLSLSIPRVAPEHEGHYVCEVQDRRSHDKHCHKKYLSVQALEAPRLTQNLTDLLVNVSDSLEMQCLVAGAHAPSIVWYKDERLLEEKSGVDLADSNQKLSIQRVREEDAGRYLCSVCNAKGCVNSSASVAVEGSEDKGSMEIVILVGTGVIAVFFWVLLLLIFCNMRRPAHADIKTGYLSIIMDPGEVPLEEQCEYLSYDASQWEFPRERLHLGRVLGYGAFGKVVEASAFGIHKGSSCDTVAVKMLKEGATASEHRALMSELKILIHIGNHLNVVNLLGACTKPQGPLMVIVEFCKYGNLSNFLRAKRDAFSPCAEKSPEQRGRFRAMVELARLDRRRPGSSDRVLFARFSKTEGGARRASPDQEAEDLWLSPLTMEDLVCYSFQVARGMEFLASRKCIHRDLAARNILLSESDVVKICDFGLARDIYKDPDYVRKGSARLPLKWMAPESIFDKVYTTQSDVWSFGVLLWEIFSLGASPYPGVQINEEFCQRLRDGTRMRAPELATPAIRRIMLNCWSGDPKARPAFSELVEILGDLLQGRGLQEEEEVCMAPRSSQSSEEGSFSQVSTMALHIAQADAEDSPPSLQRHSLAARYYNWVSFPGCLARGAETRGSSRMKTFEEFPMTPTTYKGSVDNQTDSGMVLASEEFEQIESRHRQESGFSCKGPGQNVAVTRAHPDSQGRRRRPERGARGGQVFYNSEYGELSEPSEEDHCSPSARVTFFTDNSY
Chain of Tyrosine-protein kinase Fgr (Homo sapiens) (P09769 2-529 limits assumed): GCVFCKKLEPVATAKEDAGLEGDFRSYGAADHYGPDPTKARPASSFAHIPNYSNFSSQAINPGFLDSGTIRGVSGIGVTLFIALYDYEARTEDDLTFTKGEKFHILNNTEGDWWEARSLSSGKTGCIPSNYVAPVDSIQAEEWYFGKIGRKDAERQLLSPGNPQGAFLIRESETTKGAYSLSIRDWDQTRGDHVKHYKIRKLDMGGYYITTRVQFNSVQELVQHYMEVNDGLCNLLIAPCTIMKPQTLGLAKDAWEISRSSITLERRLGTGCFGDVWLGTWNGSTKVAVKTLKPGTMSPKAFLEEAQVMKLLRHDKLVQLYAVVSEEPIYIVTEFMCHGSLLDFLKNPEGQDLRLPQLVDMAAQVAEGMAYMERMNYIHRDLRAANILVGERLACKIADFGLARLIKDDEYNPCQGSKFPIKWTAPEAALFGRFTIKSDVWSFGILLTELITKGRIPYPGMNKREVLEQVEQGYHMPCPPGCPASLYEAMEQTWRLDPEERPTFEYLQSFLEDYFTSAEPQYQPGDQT
Chain of Tyrosine-protein kinase Fer (Homo sapiens) (P16591 whole entry, looked up): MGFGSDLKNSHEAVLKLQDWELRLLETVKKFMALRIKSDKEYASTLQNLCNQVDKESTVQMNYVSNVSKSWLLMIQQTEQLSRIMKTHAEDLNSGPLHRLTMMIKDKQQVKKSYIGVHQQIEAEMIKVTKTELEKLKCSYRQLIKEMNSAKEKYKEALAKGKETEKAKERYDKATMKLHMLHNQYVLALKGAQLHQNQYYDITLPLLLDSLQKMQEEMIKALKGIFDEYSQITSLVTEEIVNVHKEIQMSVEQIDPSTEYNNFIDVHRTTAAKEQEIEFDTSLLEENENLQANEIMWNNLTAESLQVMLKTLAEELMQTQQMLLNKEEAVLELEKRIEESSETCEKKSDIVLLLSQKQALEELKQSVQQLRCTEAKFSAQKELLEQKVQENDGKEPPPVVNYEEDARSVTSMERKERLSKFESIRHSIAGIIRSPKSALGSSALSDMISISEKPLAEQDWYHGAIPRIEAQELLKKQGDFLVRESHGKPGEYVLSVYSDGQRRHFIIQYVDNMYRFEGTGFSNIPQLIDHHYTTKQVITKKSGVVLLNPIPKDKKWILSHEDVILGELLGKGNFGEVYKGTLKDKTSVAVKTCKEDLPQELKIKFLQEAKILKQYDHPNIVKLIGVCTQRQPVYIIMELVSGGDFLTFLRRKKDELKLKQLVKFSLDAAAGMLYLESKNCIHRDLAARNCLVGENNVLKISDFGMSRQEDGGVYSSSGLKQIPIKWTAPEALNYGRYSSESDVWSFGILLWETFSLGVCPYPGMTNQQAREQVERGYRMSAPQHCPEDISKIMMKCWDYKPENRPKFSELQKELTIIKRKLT

SMILES	residual activity [1] [%]	residual activity [2] [%]	residual activity [3] [%]	residual activity [4] [%]	residual activity [5] [%]	residual activity [6] [%]	residual activity [7] [%]	residual activity [8] [%]	residual activity [9] [%]	residual activity [10] [%]	residual activity [11] [%]	residual activity [12] [%]	residual activity [13] [%]	residual activity [14] [%]	residual activity [15] [%]	residual activity [16] [%]	residual activity [17] [%]	residual activity [18] [%]	residual activity [19] [%]	residual activity [20] [%]
Nc1nc(Nc2ccc(S(N)(=O)=O)cc2)nn1C(=O)c1c(F)cccc1F	78	–	–	–	–	–	–	–	–	–	–	–	–	–	–	–	–	–	–	–
CC(C)(C)c1cc(C=C(C#N)C#N)cc(Br)c1O	120	107	125	98	113	96	102	82	96	83	97	76	15	113	100	106	–	–	–	–
c1cc(-c2cnn3cc(-c4ccc(OCCN5CCCCC5)cc4)cnc23)ccn1	–	–	87	31	28	2	0	0	1	0	3	1	1	10	–	101	0	-1	11	1
COc1cc2ncnc(Nc3ccc(OCc4ccccc4)cc3)c2cc1OC	101	98	131	97	67	42	57	27	6	2	20	11	64	101	97	98	40	24	79	85
CCC(=O)Nc1ccc2ncnc(Nc3cccc(Br)c3)c2c1	114	–	–	–	–	–	–	–	–	–	–	–	–	–	–	97	–	–	–	–
CCc1nc(-c2ccc(OC)cc2)[nH]c1-c1ccncc1	–	101	109	105	111	102	–	–	100	77	78	71	72	–	–	–	–	–	75	–
NC(=O)c1ccc2[nH]c(-c3ccc(Oc4ccc(Cl)cc4)cc3)nc2c1	93	–	–	–	–	–	–	–	–	–	–	–	–	–	–	93	–	–	–	–
O=C1Nc2ccc3ncsc3c2/C1=C/c1c[nH]cn1	71	40	62	15	47	15	1	0	0	0	22	3	12	7	25	–	1	0	46	1
COc1cc2nccc(Oc3ccc(NC(=O)Nc4cc(C)on4)c(Cl)c3)c2cc1OC	105	–	–	–	–	–	–	–	–	–	–	–	–	–	–	–	–	–	–	–
N/C(=N\[N+](=O)[O-])N/N=C\c1ccc(-c2cccc([N+](=O)[O-])c2)o1	–	–	–	–	–	–	86	72	58	42	67	65	83	–	–	97	73	48	77	87
